# Screening data as filed in PubChem.
# G9a inh: inhibitors of human histone lysine methyltransferase G9a; Q96KQ7; G9a H3K9 monomethylation, AlphaScreen, 2 h; Potency, µM (series often up to 102 µM), without a hit: top-dose activity, negative = inhibition, actives largely listed as inhibitors; actives 8.8% (n = 350,000); AID 504332; also: % is scaled to controls: 0 for no effect and ±100 for the full control effect; nearly all actives have a fitted effect of over 75% in size
# Target sequence (Q96KQ7 913-1193 limits assumed): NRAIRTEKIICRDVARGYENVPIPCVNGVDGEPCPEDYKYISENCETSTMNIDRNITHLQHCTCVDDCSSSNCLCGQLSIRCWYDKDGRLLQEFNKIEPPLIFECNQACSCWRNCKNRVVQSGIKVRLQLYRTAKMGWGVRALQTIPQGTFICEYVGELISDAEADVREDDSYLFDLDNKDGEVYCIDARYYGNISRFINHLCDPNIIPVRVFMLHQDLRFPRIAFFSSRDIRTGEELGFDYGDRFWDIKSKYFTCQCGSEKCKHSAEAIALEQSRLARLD
#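 Methyltransferase reactions run at room temperature for 2 h (20 nM enzyme, 500 nM biotin-H3K9 peptide, 20 uM SAM) after a 15 min compound preincubation; product detected by AlphaScreen beads and anti-H3K9me1 antibody.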
# JMJD2A Tudor inh: blocks the human JMJD2A Tudor domain; O75164; AlphaScreen JMJD2A-Tudor / H3K4me3 peptide binding; Potency, µM (titrated, usually from 114 µM), inactives show at the highest dose activity change, negative = inhibition, actives largely listed as inhibitors; actives 4.4% (n = 390,000); AID 504339; also: % is scaled to controls: 0 for no effect and ±100 for the full control effect; nearly all actives have a fitted effect of over 50% in size
# HP1b chromo inh: HP1-beta chromodomain-methylated histone interaction inhibition; P83916; AlphaScreen HP1-beta / biotin-H3K9me3 peptide binding; Potency, µM (highest dose often 114 µM), without a hit: at the top dose activity change, negative = inhibition, hits mostly inhibitors; actives 0.56% (n = 390,000); AID 540317; also: nearly all actives have a fitted effect of over 70% in size
# Target sequence (P83916 whole entry, looked up): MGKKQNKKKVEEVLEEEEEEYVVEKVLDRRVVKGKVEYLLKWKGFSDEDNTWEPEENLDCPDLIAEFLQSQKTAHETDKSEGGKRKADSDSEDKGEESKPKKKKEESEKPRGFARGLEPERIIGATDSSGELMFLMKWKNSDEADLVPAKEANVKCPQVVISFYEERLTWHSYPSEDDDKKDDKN
#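 HP1-beta protein (50 nM final) preincubated 30 min at room temperature with biotinylated H3(1-18)K9me3 peptide (50 nM) in PBS pH 7.4, 0.01% Tween-20, then compound added for 30 min. AlphaScreen streptavidin donor/nickel chelate acceptor beads (10 ug/mL final), 30 min dark, luminescence read.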
# BAZ2B block: inhibitors of human BAZ2B bromodomain | Potency, µM (highest dose often 114 µM), for the others: at the top dose activity change, negative = inhibition, usual class: inhibitors | AID 504333 | actives 4.4% (n = 360,000) | Q9UIF8 | AlphaScreen BAZ2B-H3K14Ac peptide displacement; also: % is scaled to controls: 0 for no effect and ±100 for the full control effect; nearly all actives have a fitted effect of over 60% in size
#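 In this displacement format the biotinylated H3(5-23) peptide acetylated at Lys14 serves as ligand at 50 nM, with BAZ2B at 50 nM in PBS pH 7.4 containing 0.01% Tween-20. Donor and acceptor beads are 10 ug/mL final.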
# GLS inh: inhibitors of human glutaminase (GLS). GLS enzymatic activity, qHTS titration. Potency, µM (doses to about 45.5 µM), inactives show at the highest dose activity change, negative = inhibition, actives largely listed as inhibitors. actives 0.21% (n = 410,000). AID 624170; also: % is scaled to controls: 0 for no effect and ±100 for the full control effect
#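 hKGA in 45 mM KH2PO4 pH 8.2, 0.02% Tween-20 with pin-transferred compounds; 1 mM L-glutamine (stock) plus glutamate oxidase/HRP/Amplex Red coupling added. Fluorescence read initially and after 30 min at RT.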
# L3MBTL1 inh: L3MBTL1 (human) inhibition; Potency, µM (doses to about 57.1 µM), inactives show at the highest dose activity, negative = inhibition, most hits filed as inhibitors; actives 0.66% (n = 230,000); AlphaScreen L3MBTL1–H3K9me1 peptide binding; also: % is scaled to controls: 0 for no effect and ±100 for the full control effect; nearly all actives have a fitted effect of over 60% in size
#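 AlphaScreen assay: L3MBTL1 (50 nM final) was preincubated 30 min at room temperature with biotinylated H3(1-15)K9me1 peptide (75 nM final), then 30 min with library compounds; streptavidin donor and nickel chelate acceptor beads (10 ug/mL final) added, 30 min dark.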
# * marks the source's active call; other numbers are inactive results; ? = inconclusive; . = no result given; [ ] = another dose, or the depositor's remark. A selection: hits, their analogues and other compounds. The true share with any hit is near 10%. Calls follow the shape of the dose curve; as a rule, active = well fitted curve in the direction sought with a large enough effect; inconclusive = small, poorly fitted or top-dose-only effect, or another doubt; inactive = no such curve, though single readings can be large; an effect the other way counts as inactive or inconclusive. Potency is read from the fitted curve at half-maximal effect.
SMILES,G9a inh,JMJD2A Tudor inh,HP1b chromo inh,BAZ2B block,GLS inh,L3MBTL1 inh
COc1cccc(C(=O)Nc2ccccc2C(=O)OCc2cc(=O)n3c4c(sc3n2)CCCC4)c1,-4%[59 µM],-15%,-3%,-14%,-13%,.
CCN(CC)c1cc2nonc2c2nonc12,9%[59 µM],23%,48%,51%,33%,19%
CC(C)CCOP(=O)(c1ccc(N(C)C)cc1)C(Nc1ccccc1)c1ccc(N(C)C)cc1 (stereo not given),14µM*,45µM*,-19%,?,2%,-2%
Cc1cc(Cl)c(OCCCn2ccnc2)c(Br)c1,?,22µM*,?,50µM*,3%,-17%
O=C1[C@@H]2C(c3cccnc3)=NO[C@@H]2C(=O)N1c1ccc(Br)cc1,8.9µM*,?,-27%,-4%,-9%,0%
CCN(CC)CCN(C(=O)c1ccc2c(c1)OCCO2)c1nc2cc(C)cc(C)c2s1,.,?,-27%,?,7%,.
CC1=C(C(=O)Nc2ccc(F)cc2)C(c2ccc(C)o2)C2=C(CC(C)(C)CC2=O)N1 (stereo not given),50µM*,-6%,26%,4%,7%,1%
CN1c2ccccc2Sc2cc(N)ccc21,1.1µM*,32µM*,?,28µM*,48%,?
CC1CCN(CC(=O)Nc2ccccc2-c2ccccc2)CC1,0%[59 µM],-3%,33%,19%,-3%,-11%
c1ccc2c(c1)CC(N1CCN(c3cccc4c3OCCO4)CC1)C2,70%[12.7 µM],.,.,.,.,.
COc1cc(/C=N/Nc2ccc(Cl)c(C(=O)O)c2)ccc1OC(=O)c1ccco1,22µM*,-14%,8%,?,0%,-17%
CC1CCN(c2ccccc2NC(=S)NC(=O)c2cccs2)CC1,15%[12.7 µM],?,?,35µM*,1%,-16%
C/C(=N\NC(=O)c1ccc(O)cc1)c1ccc2c(c1)Nc1ccccc1S2,16µM*,79µM*,-22%,50µM*,?,1%
COc1ccc(CCNC(=O)c2cnc3ccc(C)cn3c2=O)cc1,-2%[59 µM],-1%,33%,-2%,-14%,.
CCS(=O)(=O)N1CCc2cc(C(=O)NCCc3ccc(OC)c(OC)c3)ccc21,?,-17%,18%,-7%,1%,.
OC[C@@H](O)[C@H](O)C(/C=N/Nc1ccccc1)=N\Nc1ccccc1,?,79µM*,?,?,?,.
COc1ccc(NC(=O)CCC(=O)c2cccs2)cc1Cl,-1%,-8%,58%,7%,-6%,.
Cc1ccc(Cl)cc1N1CCN(C(=O)C2CCCN(Cc3nc(-c4cccc(Cl)c4)oc3C)C2)CC1 (stereo not given),?,?,3%,?,3%,.
CC(C)C(=O)NC(c1ccco1)c1ccc2cccnc2c1O (stereo not given),6%[59 µM],79µM*,31%,.,19%,?
O=C1N=C(O)CN1/N=C\c1ccc(-c2ccc([N+](=O)[O-])cc2)o1,26%[21.5 µM],.,.,.,.,.
Cc1ccc(OCC(=O)Nc2ccc3nc(SCC(=O)Nc4ccc(C)cc4C)sc3c2)cc1,5%[59 µM],-20%,7%,-10%,-12%,.
CCC(=O)N1CCc2cc(S(=O)(=O)NCCC(=O)Nc3ccc(OC)c(Cl)c3)ccc21,-3%[59 µM],-7%,35%,.,0%,.
CCN(C(=O)Cn1c(=O)oc2cc(Cl)ccc21)c1cccc(C(F)(F)F)c1,2%[59 µM],5%,41%,12%,0%,.
CCOc1ccccc1NC(=O)c1ccc2c(c1)CCN2S(C)(=O)=O,-7%[59 µM],-14%,34%,-3%,9%,.
CCc1cc(C(=O)c2ccc(C)cc2)c(NC(=O)CCl)s1,?,-29%,19%,-11%,0%,35µM*
SMILES,G9a inh,JMJD2A Tudor inh,HP1b chromo inh,BAZ2B block,GLS inh,L3MBTL1 inh
CC(=O)N(/N=C1\Sc2ccccc2C1=O)c1cccc(C)c1,?,-34%,-16%,40µM*,11%,-18%
Cc1ccc(-n2nc(C)c3c(C)c(CCC(=O)Nc4ccc(CN5CCCC5)cc4)c(C)nc32)cc1,50µM*,?,3%,-26%,10%,.
COc1ccc(OCCOCCOc2ccc(C)cc2[N+](=O)[O-])cc1,19%[59 µM],-4%,40%,9%,-1%,7%
CC1CCN(C2=C(NS(=O)(=O)c3ccc(Cl)cc3)C(=O)c3ccccc3C2=O)CC1,5.6µM*,45µM*,?,4.5µM*,9%,16µM*
Cc1coc2c1C(=O)C(=O)c1c-2ccc2c(C)cccc12,?,35µM*,?,35µM*,5%,.
CCOC(=O)C(C)Sc1nc(N2CCOCC2)c2c(c1C#N)CC(C)(C)OC2 (stereo not given),.,-5%,11%,.,11%,.
Cc1ccc(SCC(=O)NNC(=O)CNC(=O)c2ccccc2F)cc1,.,-15%,13%[57 µM],.,9%,7%
CCOC(=O)c1c(NC(=O)c2ccccc2C)sc2c1CCCC2,7.9µM*,85%,66%,-1%,-4%,.
Cc1c(Cl)cccc1NC(=O)CSc1ccc(-c2ccccn2)nn1,-6%[59 µM],?,70%,5%,4%,.
Cn1c(O)c(N=NC(=S)Nc2ccccc2F)c2cc(S(=O)(=O)N3CCOCC3)ccc21,32µM*,?,-4%,4%,14%,.
COc1cc2[nH]c(=S)n(Cc3ccco3)c(=O)c2cc1OC,3.5µM*,-8%,14%,-3%,3%,.
CCN(CC)S(=O)(=O)c1ccc2c(c1)N(CC(=O)Nc1cccc(C#N)c1)C(=O)CO2,-10%[59 µM],-10%,25%,-19%,-4%,.
Cc1cc(NC(=O)CSc2nnc(-c3ccncc3)n2N)ccc1Br,35µM*,79µM*,15%,11%,11%,2%
COCCN1C(=O)Cc2c1nc(N)c1c(N)nc(N3CCN(c4ccc(F)cc4)CC3)c(C#N)c21,35µM*,-32%,5%,-34%,-18%,-23%
CC(C)(C)C1CCc2c(sc(NC(=O)c3ccncc3)c2C(N)=O)C1 (stereo not given),-6%[59 µM],-10%,-1%,4%,-1%,9%
O=C(NCCCn1ccnc1)C(F)(F)C(F)(F)C(=O)NCCCn1ccnc1,14µM*,?,40%,20µM*,-7%,?
O=C(O)C1Cc2ccccc2CN1C(=O)CCl (stereo not given),8.9µM*,?,14%,.,2%,-12%
